Compound activity: PubChem BioAssay, National Center for Advancing Translational Sciences (NCATS)
D1 ag: Allosteric Agonists of the Human D1 Dopamine Receptor: qHTS; D(1A) dopamine receptor (Homo sapiens), P21728; HEK293 T-REx D1 cells, calcium flux, agonist mode; activation, % at 2 µM; 360,000 tested, 1% active; in the data active = activation above about 30%; note: 0% is about no effect
Target sequence (P21728 whole entry, looked up): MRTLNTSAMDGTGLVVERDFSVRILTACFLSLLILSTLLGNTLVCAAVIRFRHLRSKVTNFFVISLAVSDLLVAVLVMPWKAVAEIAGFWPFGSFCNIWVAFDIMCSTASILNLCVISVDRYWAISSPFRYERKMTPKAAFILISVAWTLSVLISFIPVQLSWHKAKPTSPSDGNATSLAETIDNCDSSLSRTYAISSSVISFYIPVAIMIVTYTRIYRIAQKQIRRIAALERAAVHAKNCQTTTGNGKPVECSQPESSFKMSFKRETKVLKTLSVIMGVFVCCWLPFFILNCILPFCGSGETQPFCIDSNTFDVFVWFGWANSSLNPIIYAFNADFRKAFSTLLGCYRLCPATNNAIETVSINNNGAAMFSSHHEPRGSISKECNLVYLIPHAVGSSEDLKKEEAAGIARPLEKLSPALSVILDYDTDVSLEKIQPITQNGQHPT
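Inducible HEK293 T-REx D1 cells, force-coupled to calcium signalling, were plated at 4000 cells/well with tetracycline and held overnight at 30 C. After no-wash calcium dye loading, compound-evoked calcium rise over 180 s flagged agonists.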
D1 potentiator: Potentiators of Human D1 Dopamine Receptor: qHTS. D(1A) dopamine receptor (Homo sapiens), P21728. HEK293 TREx D1 cells, calcium flux, dopamine EC20 potentiation. potentiation, % at 10 µM. 360,000 tested, 0.036% active. AID 504651, 2011; in the data active = potentiation above about 30%; note: 0% is about no effect
DRD3 agonist: qHTS of D3 Dopamine Receptor Agonist: qHTS | max activation, % | 410,000 tested, 0.58% active | D3R DiscoveRx beta-arrestin cells, luminescence, 90 min | AID 652048, 2013; in the data active = max activation above about 30%; note: 0% is about no effect
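Agonist mode: compounds and dopamine controls were applied to plated cells for 90 min at 37 degrees C after an overnight attachment at 1500 cells/well. Luminescent read-out followed 30 - 60 minutes at room temperature with DiscoveRx detection reagent.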
D1 antagonist: Antagonist of Human D 1 Dopamine Receptor: qHTS; HEK293 TREx D1 cells, calcium flux, dopamine EC80; active compounds read low; activity change, negative = inhibition, % at 10 µM; AID 504652, 2011; 360,000 tested, 3.2% active; in the data active = activity change below about -30%; note: % is set by controls: 0 for no effect and ±100 for the full control effect
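Compound effects on dopamine-evoked calcium signalling were measured in tetracycline-induced HEK293 Trex D1 cells. Dopamine at EC80 followed a 180 s compound pre-read, and fluorescence was tracked kinetically for 180 s more.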
D3 antag: qHTS of D3 Dopamine Receptor Antagonist: qHTS. AID 652054, 2013. 360,000 tested, 2.5% active. max response, negative = inhibition, %. D3R cells, DiscoveRx beta-arrestin luminescence, antagonist mode; active compounds read low. D(3) dopamine receptor (Homo sapiens), P35462; in the data active = max response below about -50%; inconclusive = no clear call, values can overlap the other calls; note: % is set by controls: 0 for no effect and ±100 for the full control effect
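Cells plated overnight at 1500 cells/well, then exposed to library compounds with dopamine controls for 90 minutes at 37 degrees C. DiscoveRx reagent added for 30–60 minutes at room temperature; luminescence read, quantitative HTS format.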
The depositor's hits bear a star; ? = inconclusive; nt = no result shown; ! = repeats disagree. Shown are actives, neighbours in structure and some others; about 6.1% of the full set was active somewhere.

SMILES | D1 ag | D1 potentiator | DRD3 agonist | D1 antagonist | D3 antag
CCc1ccc(CN2CCC(Oc3cc(C(=O)NC4CC4)ccc3OC)CC2)cc1 | nt | nt | -3.1 | nt | -16.1
O=C(NN1C(=O)c2cc(Br)ccc2NC1c1cc(Br)cc(Br)c1O)c1ccncc1 (stereo unspecified) | 4.5 | -6.2 | -16.0 | -4.3 | -66.2*
Oc1ccc(Cl)cc1/C=C/c1ccc2cccc(O)c2n1 | 8.3 | -8.3 | 1.4 | -2.5 | ?
CN1CCC(Oc2ccc(Sc3ccccc3)cc2)CC1 | 77.7* | -8.8 | -15.7 | -27.6 | -20.9
COc1ccc(Cl)cc1NC(=O)Cn1ccn(Cc2ccc(C)cc2)c(=O)c1=O | 1.2 | -4.5 | -8.5 | -15.9 | nt
CC(C)(C)N/N=C/c1cc(Cl)cc([N+](=O)[O-])c1O | 8.1 | -3.5 | -16.2 | -15.6 | -110.2*
CCOC(=O)N1CCC(NCCNC(=O)c2ccc(F)c(F)c2)CC1 | 0.5 | -3.2 | -70.0 | nt | -99.3*
Fc1ccc(COc2ccc(Br)cc2CNCC2CCCO2)cc1 (stereo unspecified) | 9.2 | -11.7 | -2.8 | -6.8 | 3.0
CCOc1ccc(NC(=O)N2CCN(S(=O)(=O)c3ccc4c(ccn4C)c3)CC2)cc1 | -0.7 | -0.8 | -7.6 | 0.3 | nt
CCCCCCCCCCC[N+](C)(C)CC/C=C1/c2ccccc2Sc2ccc(Cl)cc21 | 48.0* | -8.8 | -3.3 | -8.2 | -124.0*
COc1ccccc1C(=O)NCc1nc2cccnc2n1Cc1ccc(F)cc1 | -0.8 | 3.3 | -9.3 | 3.6 | nt
CSc1nc(N)nc(SCCS(=O)(=O)c2ccc(Cl)cc2)c1C#N | 3.1 | -8.6 | -15.7 | -30.7* | -15.2
O=C(O)COc1ccccc1/C=N/NC(=O)CNC(=O)c1ccco1 | 2.1 | -3.4 | -2.7 | -58.1* | -5.7
COC(=O)c1ccc(-c2nc(CN3CCCN(C(=O)c4ccco4)CC3)c(C)o2)cc1 | 2.2 | -3.8 | -1.2 | -3.8 | 4.4
CCC1CCC(N2CCN(c3ccc(F)cc3)CC2)CC1 (stereo unspecified) | 1.3 | -8.2 | -22.4 | -46.2* | -25.2
CN(C)Cc1c(C(=O)Nc2ccccc2)[nH]c2ccccc12 | -1.2 | -6.6 | -45.2 | 10.4 | -57.3*
CCOC(=O)c1noc2nc(C)n(CC(=O)Nc3ccc(OC)c(Cl)c3)c(=O)c12 | 2.8 | 0.9 | -9.6 | -0.6 | nt
O=C(COc1ccc(F)c(Cl)c1)Nc1ccc(N2CCOCC2)cc1 | nt | nt | -5.6 | nt | 6.5
COc1ccc(OC)c(CCNC(=O)c2cc3c(=O)n(C)c4ccccc4c3n2C)c1 | 1.6 | 4.0 | 0.5 | 5.2 | nt
COc1ccccc1CNC(=O)/C=C/c1cc2c(cc1Br)OCO2 | 7.9 | -1.0 | -16.6 | -30.2* | -18.8
Cc1sc2nc(SCCN(C)C)n(-c3ccccc3)c(=O)c2c1-c1ccc(F)cc1 | 3.6 | nt | -14.7 | 25.9 | -69.4*
O=C(Cn1c(SCc2ccccc2)nc2ccccc21)N1CCOCC1 | 5.6 | 0.8 | -5.4 | -18.3 | -20.9
N#CC1=C(N)Oc2n[nH]c(-c3ccccn3)c2C1c1c(F)cccc1Cl (stereo unspecified) | 1.8 | -6.6 | 1.5 | -31.2* | 8.4
CCCC[C@@H](CNC)NC[C@H](Cc1ccc(O)cc1)NCCc1ccc(OCC)cc1 | 6.3 | -0.4 | -25.6 | 1.5 | -20.8
Fc1ccc(C2CC(c3ccc(F)cc3)n3ncnc3N2)cc1 (stereo unspecified) | 1.5 | 2.5 | 2.5 | 1.0 | -8.7
SMILES | D1 ag | D1 potentiator | DRD3 agonist | D1 antagonist | D3 antag
N[C@H](C(=O)O)[C@@H](O)c1ccc(O)c(O)c1 | nt | nt | 5.4 | nt | nt
CCc1ccc(Sc2cc(C(=O)NCc3cccc(OC)c3)c3ccccc3n2)cc1 | 13.5 | -2.5 | 1.2 | -31.9* | nt
CC1=NN(C(=O)c2ccc(C)cc2)C(O)(C(F)(F)OC(F)(F)F)C1 (stereo unspecified) | nt | nt | 12.9 | nt | -5.5
COc1ccc(F)cc1C(=O)C1CCCN(Cc2ccc(Oc3ncccn3)cc2)C1 (stereo unspecified) | 5.4 | -7.5 | -12.1 | -9.4 | -72.8*
CCN(C(=O)c1cc2c(s1)-c1ccccc1OC2)c1cc(Cl)ccc1OC | 4.8 | -2.8 | -16.1 | 0.5 | nt
O=C(O)CCCCCNC(=O)c1ccc(Br)cc1 | 2.4 | -2.3 | 0.1 | -14.9 | -8.9
COc1ccc(Br)cc1CNC(=O)c1cc2n(n1)CCCN(Cc1ccc(C)cc1)C2=O | 6.9 | 0.4 | 1.4 | 3.5 | nt
CCn1c(=NC(=O)c2cccc(N3C(=O)CCC3=O)c2)sc2c(C)ccc(OC)c21 | 1.2 | -7.8 | -1.0 | -14.0 | 10.8
COc1ccccc1Nc1sc(C(=O)c2ccc(F)cc2)c(N)c1S(=O)(=O)c1ccc(C)cc1 | 31.9* | -0.8 | -9.4 | 16.1 | nt
CCOC(=O)C1=C(C)Nc2ncnn2C1c1cc(Br)ccc1F (stereo unspecified) | -0.5 | 2.8 | 1.9 | -32.8* | -9.0
CCCN(CCC)c1nn2c(=O)c(C(=O)NCc3cccc(OC)c3)cnc2s1 | 1.2 | -4.3 | -10.2 | 1.8 | nt
Cc1ccc(S(=O)(=O)N2CCN(CC(=O)Nc3ccc(N4CCOCC4)cc3)CC2)cc1C | 3.2 | 1.9 | 2.1 | -7.2 | -92.7*
C=CCn1c(N)c(C(=O)Nc2ccccc2)c2nc3ccccc3nc21 | 4.3 | -3.4 | 1.1 | -35.9* | 9.6
Oc1ccc(C[C@H]2CNCCN2CCCCC2CCCCC2)cc1 | 33.3* | -2.3 | -9.0 | 9.8 | -20.5
C[C@@H]1CN([C@@H](C)CO)C(=O)Cc2cc(NC(=O)Nc3cccc4ccccc34)ccc2O[C@@H]1CN(C)Cc1ccc(C(F)(F)F)cc1 | nt | nt | -33.1 | nt | -61.0*
COc1cc(OC)c(NC(=O)C2=C(C)C(=O)OC23CCCCCC3)cc1Cl | -0.7 | -5.5 | 7.3 | -69.8* | nt
CSc1ccccc1OCc1cc(C(=O)NCc2cccc(C)n2)no1 | 1.7 | -9.3 | 3.5 | -5.5 | -18.9
CCN(CC)CCCNc1oc(-c2ccc(OC)cc2)nc1C#N | 5.8 | -0.2 | -6.2 | -3.7 | nt
CCCCNC(=O)CNC(=S)N(Cc1ccccc1F)C1CCCCC1 | 0.1 | -3.0 | 0.0 | -36.7* | 3.8
CCCCNC(=O)C(C#N)c1nc2ccccc2nc1N1CCN(Cc2ccc3c(c2)OCO3)CC1 (stereo unspecified) | nt | nt | -15.5 | nt | -19.8
Cc1ccc(-n2nc(CO)c(C(=O)NCCC(C)C)n2)cc1C | 2.4 | 2.5 | -11.9 | -47.3* | nt
Nc1ccc(C(=O)OCc2nc3ccccc3s2)cc1 | 2.3 | 9.1 | -4.6 | 0.4 | -50.7*
O=C(NCC12CC3CC(CC(C3)C1)C2)c1cc2nc(-c3ccc(F)cc3)cc(C(F)(F)F)n2n1 | 3.5 | 0.2 | -2.1 | 14.0 | nt
